High-throughput results: PubChem, SRMLSC
A selection: hits, their analogues and other compounds. The true share with any hit is near 6.3%.
Fluor 339 460: intrinsic fluorescence of library compounds, ex339/em460 – biochemical, MLSMR library, data from DPM-DC assay, artefact control, profiling panel; compound autofluorescence, ex339/em460 nm, NADH buffer; stronger effect = higher value; 1 = no-compound wells, NADH background; fluorescence fold increase at 10 µM; 5.5% of 65,000 active;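 active means at 10 µM, mean starting fluorescence two-fold or more over control wells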;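 further: signal is the first read of a kinetic run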
NADH enzymes: inhibitors of enzymes used to reach an NAD/NADH endpoint; coupled PK/LDH NADH assays, four targets; IC50, µM (series often up to 10 µM); 0.02% of 65,000 active; AID 774;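 active means single-dose screening hits from any of four coupled enzyme assays that gave an IC50 when retested across doses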;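 further: the DPM-DC format reads NADH fluorescence rather than 340 nm absorbance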
Spn DPM-DC inh: S. pneumoniae DPM-DC inhibition; AID 556; 0.49% of 65,000 active; purified DPM-DC, PK/LDH coupled NADH fluorescence; calls only at 10 µM;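 active means the 320 compounds with the highest percent inhibition in the single-dose primary screen, excluding strongly autofluorescent ones, cut at about 32% in these data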;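 further: kinetic rate of NADH fluorescence loss reporting ADP formed by the decarboxylase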
MK inhibit: inhibitors of Streptococcus pneumoniae mevalonate kinase | purified MK, PK/LDH-coupled NADH absorbance 340 nm | inhibition, % at 10 µM | 0.48% of 65,000 active | AID 555;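 active means ranked among the strongest by inhibition in the single 10 µM screen, a fixed top-ranked set picked for dose follow-up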
A340 absorber: compound absorbs light at 340 nm | compound absorbance at 340 nm, fold over control | fold change at 10 µM | 65,000 tested, under 10 active;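 active means at 10 µM dose, initial 340 nm absorbance at least 2 fold that of control wells; inactive means change under 2 fold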;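 further: initial absorbance extrapolated from kinetic A340 decline of NADH oxidation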
PMK inhibit: S. pneumoniae PMK inhibition. purified PMK, PK/LDH-coupled NADH absorbance 340 nm. AID 539. inhibition, % at 10 µM. 0.49% of 65,000 active;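 active means top-ranked compounds by inhibition in the single 10 µM screen, taking a fixed number of the strongest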
Hits are given with their value; 0 = inactive; - = no result shown; + = active, no number.

SMILES | Fluor 339 460 | NADH enzymes | Spn DPM-DC inh | MK inhibit | A340 absorber | PMK inhibit
C=CCN(Cc1cc(OC)ccc1OC)S(=O)(=O)N(C)C | 0 | 0 | 0 | 0 | 0 | 0
COc1ccccc1C(=O)N1CCN(c2nc3cc(C)c(C)cc3cc2C#N)CC1 | 2.8 | 0 | 0 | 0 | 0 | 0
CCCc1cc(=O)oc2c(CN3CCCC3)c(O)c(Cl)cc12 | 2.35 | 0 | - | 0 | 0 | 0
CCCC(=O)Nc1cccc(-c2nc3ccccc3o2)c1 | 0 | 0 | 0 | 0 | 0 | 0
Cc1nc2ccccc2n1CCC(=O)Nc1cccc(F)c1 | 0 | 0 | 0 | 0 | 0 | 0
O=C(OCCN1C(=O)c2ccccc2C1=O)c1cc(=O)[nH]c2ccccc12 | 0 | 0 | 0 | 0 | 0 | 0
CCN(CC)S(=O)(=O)c1ccc(NC2c3ncccc3C(=O)N2Cc2ccccc2)cc1 (stereo not given) | 0 | 0 | 0 | 50.0 | 0 | 0
O=C(Nc1cccc(C(=O)N2CCOCC2)c1)c1cccnc1 | 0 | 0 | 0 | 0 | 0 | 0
CCCc1cc(=O)oc2cc3oc(C)c(C)c3cc12 | 0 | 0 | 0 | 0 | 0 | 0
Cc1ccc(-c2nc3ncccn3c2NC(=O)C2CC2)cc1 | 5.05 | 0 | - | 0 | 0 | 0
c1ccc(-c2noc(-c3cccc4ccccc34)n2)nc1 | 3.3 | 0 | - | 0 | 0 | 0
CC1=C(C(=O)N(C)C)C(c2cccc(Cl)c2)NC(=O)N1 (stereo not given) | 0 | 0 | 0 | 0 | 0 | 0
CCOc1cc(S(=O)(=O)NCCc2ccccc2C)c(OCC)cc1-n1cnnn1 | 3.9 | 0 | - | 0 | 0 | 0
O=C(Nc1ccc2oc(-c3ccccc3F)nc2c1)c1ccc2c(c1)OCCO2 | 3.25 | 0 | 0 | 0 | 0 | 0
Cc1cccc(S(=O)(=O)c2c(N)n(/N=C/c3cccnc3)c3nc4ccccc4nc23)c1 | 3.7 | 0 | - | 0 | 0 | 0
CSc1nnc(-c2cc3ccccc3cc2O)n1C | 2.26 | 0 | - | 0 | 0 | 0
CC(=O)Nc1ccc2c(c1)C(=O)N(C1CCCCC1)C2=O | 3.8 | 0 | - | 0 | 0 | 0
CC(=O)Nc1sc2c(c1CN1CCN(c3ccccn3)CC1)CCCC2 | 0 | 0 | 0 | 0 | 0 | 0
COc1cc(C)nc(OCCNS(=O)(=O)c2cc(C)ccc2C)n1 | 0 | 0 | 0 | 0 | 0 | 0
CCN(CC)CC(=O)Nc1ccc(-c2nc3cc(NC(=O)CN(CC)CC)ccc3o2)cc1 | 3 | 0 | - | 0 | 0 | 0
O=C(NCCOc1ccccc1)c1ncn[nH]1 | 0 | 0 | 0 | 0 | 0 | 0
C[C@@H](NC(=O)c1coc(=O)c(Br)c1)c1ccccc1 | 0 | 0 | 0 | 0 | 0 | 0
O=C(O)COc1ccc2c(c1)CCCC2 | 0 | 0 | 0 | 0 | 0 | 0
O=c1c2c3nc4ccccc4nc3n(CC3CCCO3)c2ncn1CCc1ccccc1 (stereo not given) | 2.9 | 0 | - | 0 | 0 | 0
CCC(=O)Nc1c(C#N)c2nc3ccccc3nc2n1-c1ccccc1C | 3.1 | 0 | - | 0 | 0 | 0
SMILES | Fluor 339 460 | NADH enzymes | Spn DPM-DC inh | MK inhibit | A340 absorber | PMK inhibit
COc1ccccc1-c1nnc2sc(-c3ccc(N(C)C)cc3)nn12 | 2.3 | 0 | + | 0 | 0 | 0
Cc1[nH]nc2c1C(c1ccc(F)cc1)C1=C(CC(C)(C)CC1=O)N2 (stereo not given) | 3.14 | 0 | - | 0 | 0 | 0
CCCc1nn(CCc2ccccn2)c(N)c1CC | 0 | 0 | 0 | 0 | 0 | 0
CCOC(=O)N1CCC(NC(=O)c2cc3ccccn3n2)CC1 | 0 | 0 | 0 | 0 | 0 | 0
CCOC(=O)Cn1c(CN(Cc2ccccc2)Cc2ccccc2)nc2c1c(=O)n(C)c(=O)n2C | 0 | 0 | 0 | 0 | 0 | 0
O=c1c2c3nc4ccccc4nc3n(/N=C/c3ccco3)c2ncn1CCC1=CCCCC1 | 0 | 0 | 0 | 0 | 0 | 0
Cc1nc2sc3c(NCc4ccco4)ncnc3c2c2c1COC(C)(C)C2 | 0 | 0 | 0 | 0 | 0 | 0
COCCCNC(=O)c1ccccc1NS(=O)(=O)c1ccc(C)cc1 | 0 | 0 | 0 | 0 | 0 | 0
O=C(NCC(c1cccnc1)N1CCN(c2ccc(F)cc2)CC1)c1cccc(Cl)c1 (stereo not given) | 0 | 0 | 0 | 0 | 0 | 0
N#CCCn1c(-c2nonc2NC(=O)c2ccccc2Cl)nc2ccccc21 | 0 | 0 | 0 | 0 | 0 | 0
COCCCn1c2nc3ccccc3nc2c2c(=O)n(Cc3ccc(Cl)cc3)cnc21 | 3.8 | 0 | - | 0 | 0 | 0
CSc1nc(N(CCO)CCO)c2sc3nc(-c4ccco4)c4c(c3c2n1)CCC4 | 2.3 | 0 | - | 0 | 0 | 0
c1cncc(-c2nnc(-c3cccs3)o2)c1 | 2.3 | 0 | 0 | 0 | 0 | 0
O=C(OCC(=O)N1CCN(C(=O)c2ccco2)CC1)c1cc(-c2ccc(F)cc2)nc2ccccc12 | 2.08 | 0 | - | 0 | 0 | 0
COCCNC(=O)CSc1nc(-c2ccc(OC)c(OC)c2)cc(C(F)(F)F)n1 | 2.15 | 0 | 0 | 0 | 0 | 0
c1csc(-c2cnc3ccccc3n2)c1 | 3.6 | 0 | - | 0 | 0 | 0
Cc1nc2c3c(-c4ccccc4)nc(N4CCOCC4)nc3nn2c(C)c1CCC(=O)O | 3.69 | 0 | 0 | 0 | 0 | 0
CCc1ccc2[nH]c(=O)c(CN(Cc3ccccc3OC)Cc3nnnn3Cc3ccco3)cc2c1 | 0 | 0 | 0 | 0 | 0 | 0
CCCn1c(C)nc2c(c1=O)c1nc3ccccc3nc1n2CCC1=CCCCC1 | 3.76 | 0 | - | 0 | 0 | 0
COc1ccc2cc3cc(C(=O)NCc4ccc5c(c4)OCO5)oc3nc2c1 | 5.1 | 0 | - | 0 | 0 | 0
CCOc1ccccc1C1C(C(N)=O)=C(C)Nc2nc(CCCO)nn21 (stereo not given) | 0 | 0 | 0 | 0 | 0 | 0
CC(/C=N/n1cnnc1)=C\c1ccco1 | 0 | 3441µM | + | 0 | 0 | 0
COc1ccccc1N1CCN(c2nc(N)c(C#N)c(CC#N)c2C#N)CC1 | 0 | 0 | 0 | 0 | 0 | 0
Cc1onc(-c2ccccc2)c1C(=O)Oc1cccnc1 | 0 | 0 | 0 | 0 | 0 | 0
CC(=O)N1CCC2(CC1)CC(=O)c1cc(OCC(=O)NCc3ccco3)ccc1O2 | 3.39 | 0 | - | 0 | 0 | 0
c1ccc(CCNc2ncnc3nc[nH]c23)cc1 | 0 | 0 | 0 | 0 | 0 | 0
CCn1c2ccccc2c2cc(C3C(C#N)=C(C)NC(C)=C3C#N)ccc21 | 4.75 | 0 | - | 0 | 0 | 0
N#Cc1ccc(N2CCN(C(=O)c3cccc(F)c3)CC2)c(F)c1 | 0 | 0 | 0 | 0 | 0 | 0
O=C1NC(=O)c2cc(NC(=O)C3CCCCC3)ccc21 | 3.62 | 0 | - | 0 | 0 | 0
CCOC(=O)c1c(C)n(C)c2ccc(OC)c(NC(=O)CN3CCN(C(=O)c4ccco4)CC3)c12 | 0 | 0 | 0 | 0 | 0 | 0
